Results reported in PubChem BioAssay AID1626 (SRMLSC, 2009).
Out of some 220,000 compounds screened, about 2,000 (0.91%) were called active. Inconclusive results (about 2%) are left out. A selection follows. Measured potencies and affinities stand elsewhere. Values without a mark were called inactive. Rule as the data show it: inconclusive = inhibition above about 80% without an active follow-up result; inactive = below that; test concentration not stated here.

Assay: M. tuberculosis H37Rv growth inhibitors, H37Rv strain (AID 1626);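 also: bacteria incubated seven days before Alamar blue readout; 0% = bacteria only wells and 100% = bacteria with antibiotic wells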
Details: stronger effect = higher value, concentration not given here

SMILES	inhibition [%]
Cn1cc2cccc([N+](=O)[O-])c2n1	-0.35
O=C(/C=C/c1ccco1)Nc1ccc2c(c1)OCO2	2.3
Nc1nc(N2CCN(c3ccc(Cl)cc3)CC2)n[nH]1	6.82
CSc1ccc(C(=O)C2CCCN(Cc3ccn[nH]3)C2)cc1 (stereo unspecified)	2.84
CCCCc1ncc(CN2CCCC(C(=O)c3ccc(SC)cc3)C2)[nH]1 (stereo unspecified)	1.38
CCOC(=O)c1cc(-c2ccco2)nc2c1c(C)nn2-c1cccc(Cl)c1	-0.03
O=C(NCC1CCCCC1)c1cc([N+](=O)[O-])ccc1N1CCOCC1	6.09
CC(NC(=O)c1ccc(F)cc1)c1ccc2c(c1)CCCC2 (stereo unspecified)	1.58
CC(NC(=O)c1ccccc1Br)c1ccc2c(c1)CCCC2 (stereo unspecified)	6.54
CCC(Sc1ncnc2c1nnn2-c1ccc(F)cc1)C(=O)OC (stereo unspecified)	66.9
CCOC(=O)C(CC)Sc1ncnc2c1nnn2-c1ccc(F)cc1 (stereo unspecified)	10.4
Cc1cc(C)cc(NC(=O)NCc2c(-c3ccccc3)noc2C)c1	1.42
CCOc1ccc(NC(=O)c2ccccc2O)cc1	6.33
CCOc1ccc(NC(=O)C(CC)NC(=O)c2ccccc2CO)cc1 (stereo unspecified)	3.2
CN(C)/C=N/c1cc(=O)n(Cc2ccccc2)c(=O)n1C	-11.1
COc1ccc2oc(=O)c(-c3nc4ccccc4o3)cc2c1	2.35
O=c1oc2ccccc2cc1-c1nc2ccccc2o1	8.96
COc1ccc(-c2nnc(-c3cc4c(ccc5ccccc54)oc3=O)o2)cc1	-4.32
O=c1oc2ccc3ccccc3c2cc1-c1nnc(-c2ccccc2)o1	77.2
C=CCn1c(-c2ccccc2)nc2nc3ccccc3nc21	5.61
CNC(=O)CSc1nnc(-c2ccncc2)n1Cc1ccccc1	-4.15
CCOC(=O)CSC1=N/C(=C\c2cc(OC)c(OC)c(OC)c2)C(=O)N1C	0.23
CCC1Oc2ccc(C)cc2N(Cc2cccc(C)c2)C1=O (stereo unspecified)	17.5
CN(Cc1ncc[nH]1)C(=O)c1cc(COc2c(F)cccc2F)on1	0.91
Cc1ccc(/C=C/C(=O)N2CC(C)CC(C)C2)o1 (stereo unspecified)	15.8
O=C(/C=C/c1ccccc1[N+](=O)[O-])N1CCCCC1	3.44

SMILES	inhibition [%]
CC1CN(C(=O)/C=C/c2ccc([N+](=O)[O-])s2)CC(C)O1 (stereo unspecified)	6.46
O=C(/C=C/c1cccs1)N1CCCCC1	12.9
CCc1nc2ccccc2n1Cc1ccc(F)cc1	3.76
CCOC(=O)N1CCC(NC(=O)Cn2cc3c(n2)CCCC3)CC1	-5.16
Cc1ccccc1C(C(=O)NC1CCCCC1)N(C(=O)CNC(=O)c1ccco1)c1cccnc1 (stereo unspecified)	2.42
NC1=NCC(O)=C1c1nc2ccccc2[nH]1	4.96
Cc1ccc(C(=O)/C=C/c2cn(CC(O)CN3CCOCC3)c3ccccc23)cc1 (stereo unspecified)	78.3
COc1ccc(C(=O)/C=C/c2cn(CC(O)CN3CCOCC3)c3ccccc23)cc1 (stereo unspecified)	15.2
O=C(/C=C/c1cn(CC(O)CN2CCOCC2)c2ccccc12)c1cccs1 (stereo unspecified)	4.21
CCCCN(C)CC(O)Cn1cc(/C=C/C(=O)c2cccs2)c2ccccc21 (stereo unspecified)	32.9
O=Cc1cn(CC(O)CN2CCCCC2)c2ccccc12 (stereo unspecified)	-4.08
COc1ccc(C(=O)/C=C/c2cn(CC(O)CN3CCN(C)CC3)c3ccccc23)cc1OC (stereo unspecified)	-1.8
C=CCNC(=O)c1ccc(-c2ccc([N+](=O)[O-])cc2)o1	2.72
COc1cccc(/C=C2\SC(=S)N(NC(=O)c3ccncc3)C2=O)c1	-9.97
O=C(NCc1csc(-c2cccs2)n1)Nc1ccc(F)cc1F	-1.75
OCCNCC(O)Cn1c2ccccc2c2ccccc21 (stereo unspecified)	3.13
Cc1cc(C)n(CC(O)Cn2c3ccc(Cl)cc3c3cc(Cl)ccc32)c(=O)n1 (stereo unspecified)	3.67
CCOc1ccc(N=c2scc(-c3ccc(OC)cc3)n2CCO)cc1	27.6
OCCn1c(-c2ccccc2)csc1=Nc1ccccc1	3.23
Cc1cc(C)cc(C(=O)NCCCc2ccccc2)c1	-1.21
CCN(CC)C(=O)C1CCCN(Cc2sccc2C)C1 (stereo unspecified)	-5.07
Cc1nc(N)nc(COc2ccccc2)n1	-5.7
CCc1nc(N2CCCCC2)c2oc3ccccc3c2n1	22.4
CCc1nc(N2CCC(C)CC2)c2oc3ccccc3c2n1	21.7
O=C(NCCCn1ccnc1)C(=O)NCC(c1cccnc1)N1CCN(c2ccccc2)CC1 (stereo unspecified)	0.94
COC(=O)/C(=N/Nc1ccccc1)N1CCCc2ccccc21	38.7

SMILES	inhibition [%]
ClC(=C\c1ccccc1)/C=N/N1CCN(c2ccccn2)CC1	-1.5
CC(=O)Nc1ccc(NC(=O)CSc2ccc([N+](=O)[O-])cn2)cc1	-4.39
O=C(CSc1ccccn1)Nc1ccc2c(c1)OCCO2	-16.3
CSc1ncccc1C(=O)Nc1nnc(C2CC2)s1	0.73
O=C(Nc1nnc(SCc2c(Cl)cccc2Cl)s1)c1ccc2ncsc2c1	29.9
CCSc1nnc(NC(=O)c2cccnc2Cl)s1	-8.72
CCSc1nnc(NC(=O)c2cnccn2)s1	2.03
O=C(Nc1nnc(SCc2ccc(F)cc2)s1)c1cccnc1Cl	7.86
CC(=O)Nc1nnc(SCc2ccc(F)cc2)s1	1.23
Cc1cnc(C(=O)Nc2nnc(C)s2)cn1	-5.75
O=C(Nc1nnc(C2CC2)s1)c1ccncc1	-4.03
COc1ccc(N2CCN(C(=O)C(C)(C)Oc3ccc(Cl)cc3)CC2)cc1	10.8
CCCCn1c(/C=C/c2ccco2)nc2ccccc21	-4.08
CN(CCC(=O)Nc1ccc2c(c1)OCO2)Cc1ccccc1	-7.11
Cc1cccc(S(=O)(=O)NNC(=O)Cc2cccn2C)c1	3.18
COc1ccccc1NC(=O)COc1ccc(Br)cc1CNCCCN1CCOCC1	-1.49
Oc1ccccc1/C=N/[n+]1ccccc1	-3.35
CCc1cc(=O)oc2cc(OCC(=O)O)c(Cl)cc12	-5.56
CCC(=O)Nc1nnc(SCc2ccc(F)cc2)s1	7.4
O=C(Nc1nnc(SCc2ccc(F)cc2)s1)c1ccco1	-8.91
CCCCNC(=O)Nc1ccccc1C(=O)Nc1ccc(OC)cc1	-1.66
CCc1cccc(NC(=O)C(NC(=O)C2CCCCC2)C(C)C)c1 (stereo unspecified)	-6.21
COc1ccc(C)cc1S(=O)(=O)N1c2ccccc2CC1C (stereo unspecified)	2.45
CCOC(=O)c1cnc(-n2nc(C)cc2C)nc1N(C)C	4.9
CCOC(=O)c1cnc(-n2nc(C)cc2C)nc1NNc1nc(C)cc(C)n1	71.3
CCOC(=O)c1cnc(-n2nc(C)cc2C)nc1Oc1ccc(C(=O)OC)cc1	8.41

SMILES	inhibition [%]
CCOC(=O)c1cnc(-n2nc(C)cc2C)nc1N1CCOCC1	-9.47
CCOC(=O)c1cnc(-n2nc(C)cc2C)nc1Nc1cccc(C(=O)O)c1	7.26
CCOC(=O)c1cnc(-n2nc(C)cc2C)nc1Nc1ccc(O)cc1	0.145
CCOC(=O)c1cnc(-n2nc(C)cc2C)nc1Oc1ccc(C#N)cc1	-2.96
CCOC(=O)c1cnc(-n2nc(C)cc2C)nc1NC	19.4
O=C(O)c1cccnc1Br	1.4
Cc1ccc(/C=N/OC(=O)c2nn(C)cc2Cl)cc1	11.9
CCC1CSC(Nc2ccc(C(=O)/C=C/c3ccc(OC)c(OC)c3)cc2)=N1 (stereo unspecified)	44.8
CCCc1cc(=O)[nH]c(SCc2ccc(F)cc2)n1	-1.85
COc1cccc(NC(=O)N2CCCc3ccccc32)c1	15
COc1cccc2sc(N(CCCN(C)C)C(=O)COc3ccc(Cl)cc3)nc12	-2.48
COc1cccc2sc(N(CCCN(C)C)C(=O)c3sc4ccccc4c3Cl)nc12	1.6
Cc1cccc(C(=O)Nc2ccccc2C(=O)OCC(=O)Nc2ccc(C#N)cc2)c1	45
CCNC(=O)COC(=O)CNC(=O)c1cc(Cl)cc([N+](=O)[O-])c1	-10
O=C(Oc1ccc(Cl)c2cccnc12)N1CCCCC1	4.79
CN(C)C(=O)Oc1ccc(Cl)c2cccnc12	-4.68
CCCC(=O)Nc1ccc(NC(=O)c2ccccc2Cl)nc1	7.45
O=C(N/N=C/C=C\c1ccc([N+](=O)[O-])cc1)c1cccnc1	-15.7
Cc1ccc(S(=O)(=O)Oc2ccc3c(c2)O/C(=C\c2cccnc2)C3=O)cc1	-0.74
O=C1/C(=C/c2cccnc2)Oc2cc(OS(=O)(=O)c3ccc(Cl)cc3)ccc21	13.6
O=C1/C(=C/c2ccncc2)Oc2cc(OS(=O)(=O)c3ccccc3)ccc21	21.6
CS(=O)(=O)Oc1ccc2c(c1)O/C(=C\c1cccnc1)C2=O	-6.08
Cc1ccc2[nH]cc(C(=O)CN3CCOCC3)c2c1	-4.26
